# An excerpt weighted towards active compounds, which were near 12% of everything screened.
# BAZ2B inh: inhibitors of human BAZ2B bromodomain. Q9UIF8. AlphaScreen BAZ2B-H3K14Ac peptide displacement. Potency, µM (highest dose often 114 µM), for the others: top-dose activity change, negative = inhibition, actives largely listed as inhibitors. 360,000 tested, 4.4% active. AID 504333; also: % is scaled to controls: 0 for no effect and ±100 for the full control effect; nearly all actives have a fitted effect of over 60% in size
#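 AlphaScreen luminescence quantifies BAZ2B engagement of H3K14Ac peptide; the protein and biotinylated peptide are both at 50 nM final, buffer PBS pH 7.4 with 0.01% Tween-20, all steps at room temperature.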
# HP1b chromo inh: inhibitors of HP1-beta chromodomain binding to methylated histone tails | AlphaScreen HP1-beta / biotin-H3K9me3 peptide binding | 390,000 tested, 0.56% active | P83916 | Potency, µM (series often up to 114 µM), without a hit: at the highest dose activity change, negative = inhibition, actives largely listed as inhibitors | AID 540317; also: nearly all actives have a fitted effect of over 70% in size
#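 Compound inhibition of the preformed complex between 50 nM HP1-beta and 50 nM biotinylated H3K9me3 peptide was read by AlphaScreen. Buffer was PBS pH 7.4 with 0.01% Tween-20. Incubations ran 30 min at room temperature, with 10 ug/mL donor/acceptor beads.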
# JMJD2A Tudor: JMJD2A Tudor domain (human) inhibition; 390,000 tested, 4.4% active; AlphaScreen JMJD2A-Tudor / H3K4me3 peptide binding; Potency, µM (doses to about 114 µM), inactives show at the highest dose activity change, negative = inhibition, actives largely listed as inhibitors; O75164; also: % is scaled to controls: 0 for no effect and ±100 for the full control effect; nearly all actives have a fitted effect of over 50% in size
# G9a block: G9a (human) methyltransferase inhibition; AID 504332; Q96KQ7; Potency, µM (series often up to 102 µM), for inactives: top-dose activity, negative = inhibition, hits mostly inhibitors; 350,000 tested, 8.8% active; G9a H3K9 monomethylation, AlphaScreen, 2 h; also: % is scaled to controls: 0 for no effect and ±100 for the full control effect; nearly all actives have a fitted effect of over 75% in size
#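 Chemiluminescent proximity detection of H3K9 monomethylation, read after 10 min bead incubation in the dark. Reaction: 20 nM G9a, 500 nM biotin-H3K9 peptide, 20 uM SAM cofactor, 2 h, room temperature, following 15 min enzyme-compound preincubation.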
# Sfp inh: inhibitors of Bacillus subtilis Sfp phosphopantetheinyl transferase; Q9F4F7; Biochemical Sfp PPTase activity, qHTS; Potency, µM, without a hit: largest response in the series, negative = inhibition, usual class: inhibitors; 310,000 tested, 3.5% active;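 also: the enzyme is Sfp with the accession as filed and its product quenches rhodamine fluorescence; 0% = enzyme reaction without inhibitor and -100% = no enzyme wells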
#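 Sfp 15 nM + cpd, 15 min RT; start w/ rhodamine-CoA 5 uM, BHQ-2-YbbR 12.5 uM (final); 50 mM Hepes pH 7.6, 10 mM MgCl2, 0.01% NP-40, 0.01% BSA; read 525/598 nm at 0 and 30 min.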
# PLK1 PBD block: PLK1 (human) polo-box domain binding inhibition; Potency, µM, without a hit: max response, negative = inhibition, hits mostly inhibitors; P53350; Plk1 PBD binding of FITC phosphopeptide, fluorescence polarization; 360,000 tested, 2.8% active; AID 720504; also: series mostly up to about 57 µM; % is scaled to controls: 0 for no effect and ±100 for the full control effect; nearly all actives have a fitted effect of over 65% in size
# Target sequence (P53350 whole entry, looked up, the tested form may be a part): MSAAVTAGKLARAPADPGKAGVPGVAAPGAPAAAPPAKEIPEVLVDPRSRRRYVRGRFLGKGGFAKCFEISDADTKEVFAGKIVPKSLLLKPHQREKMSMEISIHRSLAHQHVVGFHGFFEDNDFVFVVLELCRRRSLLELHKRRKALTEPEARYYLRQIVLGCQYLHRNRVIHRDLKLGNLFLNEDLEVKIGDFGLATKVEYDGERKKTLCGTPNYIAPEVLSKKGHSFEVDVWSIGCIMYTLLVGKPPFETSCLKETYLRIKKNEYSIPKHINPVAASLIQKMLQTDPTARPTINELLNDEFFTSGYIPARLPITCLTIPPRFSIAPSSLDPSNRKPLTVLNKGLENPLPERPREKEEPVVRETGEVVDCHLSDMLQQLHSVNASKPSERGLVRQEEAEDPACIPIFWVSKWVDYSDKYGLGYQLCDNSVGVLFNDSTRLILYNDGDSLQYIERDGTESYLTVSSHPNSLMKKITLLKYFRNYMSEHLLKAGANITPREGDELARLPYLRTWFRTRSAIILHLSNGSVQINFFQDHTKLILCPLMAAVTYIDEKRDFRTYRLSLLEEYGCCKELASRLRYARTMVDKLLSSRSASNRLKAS
# Active calls of the source: *; ? = inconclusive; · = no result shown; [ ] = dose if it differs, or a comment. Calls follow the shape of the dose curve; as a rule, active = well fitted curve in the direction sought with a large enough effect; inconclusive = small, poorly fitted or top-dose-only effect, or another doubt; inactive = no such curve, though single readings can be large; an effect the other way counts as inactive or inconclusive. Potency is read from the fitted curve at half-maximal effect.
SMILES,BAZ2B inh,HP1b chromo inh,JMJD2A Tudor,G9a block,Sfp inh,PLK1 PBD block
Cc1cc(C)cc(NC(=O)CCS(=O)(=O)c2ccc3c(c2)oc(=O)n3C)c1,9%[57.1 µM],17%,-9%,-8%[59 µM],·,·
Cc1nnc(C)n1/N=C/C=C/c1ccccc1,0%,6%,-14%,3%,20%,-2%
COCCCn1cn[nH]c1=S,6%,36%,?,?,?,5%
Cc1ccc(C(=O)N/C(=C\c2ccc(F)cc2)C(=O)NCCCn2ccnc2)cc1,79µM*,55%,-15%,8%,2%,0%
COc1ccccc1N1CCN(C(=O)CSc2ncnc3scc(-c4ccccc4)c23)CC1,-28%,-20%,?,12%[59 µM],2%,15µM*
O=C1CCCC(O)=C1Sc1ccccc1C(=O)O,79µM*,25µM*,22µM*,25µM*,56µM*,21µM*
COc1ccc(NC2CC(=O)N(c3cccc(C)c3)C2=O)cc1 (stereo not given),-28%,3%,-15%,2%[59 µM],7%,-18%
O=C(N/N=C/c1cn(Cc2ccccc2)c2ccccc12)c1cc(O)cc(O)c1,50µM*,-18%,?,79µM*,-7%,-4%
COc1ccc(-c2cc(C(F)(F)F)n3ncc(C(=O)O)c3n2)cc1OC,-28%,31%,-15%,-38%[59 µM],6%,3%
Cc1nc2c([nH]1)c(=O)n(C)c(=O)n2Cc1ccco1,·,21%,-11%,-16%[59 µM],29%,·
O=C(CNC(=O)c1ccc([N+](=O)[O-])cc1)c1ccccc1,6%,17%,-7%,-3%,23%,3%
Cc1cc2c(NCCc3ccccc3)ncnc2s1,?,34%,3%,50µM*,-6%,3%
Cc1c(C(=O)NC2CCCCC2)sc2nc3ccc(N)cc3n12,·,·,·,·,26%,·
Cc1ccc(-c2nc3ccccn3c2Nc2ccc3c(c2)OCO3)cc1,18µM*,?,25µM*,10µM*,·,·
Cc1oc(-c2cccc(Cl)c2)nc1CN1CCC(C(=O)NC2CC2)CC1,1%,-19%,-22%,11%[59 µM],14%,21µM*
CNC(=O)c1ccc(NC(=O)Cc2ccc(S(=O)(=O)N3CCOCC3)s2)cc1,-17%,13%,3%,45µM*,·,3%
CO/N=C\c1cc(C(=O)c2ccc(Cl)cc2Cl)cn1C,-20%,21%,-24%,-25%,-8%,-7%
Cc1c2cnn(CC(=O)NCCc3ccccc3)c(=O)c2c(C)n1Cc1ccccc1Cl,2%,12%,-18%,-1%[59 µM],·,·
COc1ccc(C(=O)NCCS(=O)(=O)NCCc2ccccc2)cc1,15%,7%,-8%,6%[0.501 µM],·,-10%
N#Cc1c(N2CCCC(O)C2)nc(N)c2c(N)nc3c(c12)CC(=O)N3C12CC3CC(CC(C3)C1)C2 (stereo not given),?,?,56µM*,?,?,-11%
CCC(NC(=O)Nc1cc(Cl)ccc1OC)c1c(-n2cccc2)sc2c1CCN(C)C2 (stereo not given),?,?,?,16µM*,·,·
C#CCOCCOCCOCCNc1nc(N2CCOCC2)nc(N2CCN(C(=O)Cn3cc(CC(C)O)nn3)CC2)n1 (stereo not given),-14%,22%,-18%,79µM*,24%,-7%
Nc1cc(Cl)cc2c1-c1ccc(Cl)cc1C2,·,4%,-28%,·,·,-4%
CCCCCC/C(C)=C1/SC(=S)NC1=O,-9%[57.1 µM],-27%,-33%,?,3%,24µM*
O=C(O)c1cc(O)c2c(c1)[C@@H]([C@H]1c3cc(C(=O)O)cc(O)c3C(=O)c3c(O[C@@H]4O[C@H](CO)[C@@H](O)[C@H](O)[C@H]4O)cccc31)c1cccc(OC3O[C@H](CO)[C@@H](O)[C@H](O)[C@H]3O)c1C2=O (stereo not given in full),0.79µM*,-76%,0.32µM*,1.3µM*,·,0.84µM*
SMILES,BAZ2B inh,HP1b chromo inh,JMJD2A Tudor,G9a block,Sfp inh,PLK1 PBD block
O=C(CSc1nnc(-c2ccncc2)n1-c1ccccc1)N1CCN(c2ccc(Cl)cc2)CC1,3%,-3%,-8%,28µM*,18%,1%
Cc1c(NC(=O)c2ccco2)c(=O)n(-c2ccccc2)n1C,11%,35%,-8%,8%,8%,-5%
O=C(NNC(=S)NC(=O)c1ccc(F)cc1)c1cccnc1,7%,6%,-8%,11µM*,4%,-8%
COc1ccc(C(=O)CCN2CCCCCC2)cc1,-7%,25%,-8%,8.9µM*,?,16µM*
CN1OC[C@@H]2CN(S(=O)(=O)c3ccccc3)[C@H](c3ccc(-n4ccnc4)cc3)C[C@@H]21,·,·,·,·,·,-10%
COc1cc(/C=C(\C#N)c2nc3ccccc3[nH]2)ccc1OCc1cccc(C(F)(F)F)c1,-30%,35%,-26%,8%[59 µM],·,·
COc1cccc(/C=N/Nc2ccccc2C(=O)O)c1O,-28%,2%,-28%,?,-1%,-6%
Oc1ccc(C(O)CNCCCCCCNCC(O)c2ccc(O)c(O)c2)cc1O (stereo not given),·,·,·,-40%[12.7 µM],?,·
Cc1ccnc(NC(=O)CCS(=O)(=O)c2ccccc2)c1,-36%,-17%,-16%,79µM*,16%,-5%
COc1ccc(Cl)cc1NC(=O)CSc1nnc2[nH]c(=O)cc(-c3ccccc3)n12,0%,43%,-10%,33%[59 µM],·,·
Cn1c(N)c(C(=O)NCc2ccccc2Cl)sc1=S,-9%,-15%,-15%,-32%[12.7 µM],-29%,-11%
NS(=O)(=O)c1cccc(NC(=O)c2cc(-c3cccs3)nc3ccccc23)c1,-35%,24%,-21%,45µM*,10%,8%
CCc1cc2ccc(C)cc2nc1SCC(=O)NC1CCCC1,-4%,-8%,-2%,-10%,17%,-12%
CCc1ccc(NC(=S)NNC(=O)c2ccccc2OC(F)F)cc1,6%,·,·,13µM*,10%,·
CCOc1ccc(NC(=O)CC(NCc2ccccn2)C(=O)O)cc1 (stereo not given),1.4µM*,42%,11µM*,?,18%,-5%
CC[C@@]1(c2ccccc2OC)C(=O)N(C(=O)OC)N1C(=O)OC,-1%,37%,-17%,·,2%,?
CCc1cnc(Nc2nc(C(N)c3ccccc3Cl)cs2)nc1 (stereo not given),·,·,·,·,·,-10%
CC(=O)c1sc(NC(=O)c2c(F)cccc2F)nc1C,?,21%,-18%,-25%[59 µM],2%,-10%
CSC(N)=NCCCC(N)C(=O)O (stereo not given),·,·,·,·,10%,·
Cc1nnc(SCC(=O)NC2CCCCCC2)n1C(C)C,-10%,17%,-4%,57%,19%,-13%

# Compound activity from PubChem.
